Screen size: about 5,500 compounds; about 2,000 (36%) were called active. Roughly 18% stayed inconclusive and do not appear here. No stated cut-off is given here; in the data, active means normalized growth mostly below about 0.91 (no sharp cut-off); inconclusive means no clear call, values can overlap the other calls; inactive means mostly above about 0.92. The list shows a part of the results.
Experiment: chemical genetic growth profiling, strain panel (AID 1159580);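 further: tested at 20 µM; growth read once vehicle control cultures reached saturation at 30 °C; 1 = growth at the plate median or of vehicle wells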
Conditions: growth OD

With `CC(=O)[C@H]1CCC2C3CCC4=CC(=O)CC[C@]4(C)C3CC[C@@]21C` (some centres not stated) the normalized growth (S. cerevisiae deletion strains, locus YJR075W, strain HOC1, stronger effect = lower value) was 0.949 (inactive), the normalized growth (S. cerevisiae deletion strains, locus YKL009W, strain mrt4, stronger effect = lower value) was 0.914 (inactive) and the normalized growth (S. cerevisiae deletion strains, locus YKL068W, stronger effect = lower value) was 0.947 (inactive). For the same compound, the normalized growth (S. cerevisiae deletion strains, locus YKL085W, strain MDH1 (second series), stronger effect = lower value) was 0.929 (active), the normalized growth (S. cerevisiae deletion strains, locus YKL085W, strain MDH1, stronger effect = lower value) was 0.929 (active) and the normalized growth (S. cerevisiae deletion strains, locus YKL160W, strain elf1, stronger effect = lower value) was 0.913 (inactive). The normalized growth (S. cerevisiae deletion strains, locus YKL190W, strain CNB1, stronger effect = lower value) was 0.978 (inactive), the normalized growth (S. cerevisiae deletion strains, locus YKR001C, strain vps1, stronger effect = lower value) was 0.704 (active) and the normalized growth (S. cerevisiae deletion strains, locus YKR026C, strain gcn3, stronger effect = lower value) was 0.981 (inactive). The normalized growth (S. cerevisiae deletion strains, locus YKR091W, strain srl3, stronger effect = lower value) was 0.977 (inactive), the normalized growth (S. cerevisiae deletion strains, locus YLL001W, strain dnm1, stronger effect = lower value) was 0.989 (inactive) and the normalized growth (S. cerevisiae deletion strains, locus YLL026W, stronger effect = lower value) was 0.978 (inactive). The normalized growth (S. cerevisiae deletion strains, locus YLL041C, strain sdh2, stronger effect = lower value) was 0.977 (inactive), the normalized growth (S. cerevisiae deletion strains, locus YLR027C, strain aat2, stronger effect = lower value) was 0.95 (inactive) and the normalized growth (S. cerevisiae deletion strains, locus YLR039C, strain RIC1, stronger effect = lower value) was 0.447 (active). The normalized growth (S. cerevisiae deletion strains, locus YLR058C, strain SHM2, stronger effect = lower value) was 0.974 (inactive), the normalized growth (S. cerevisiae deletion strains, locus YLR102C, strain apc9, stronger effect = lower value) was 0.942 (inactive) and the normalized growth (S. cerevisiae deletion strains, locus YLR113W, strain HOG1, stronger effect = lower value) was 0.958 (inactive). The normalized growth (S. cerevisiae deletion strains, locus YLR221C, strain rsa3, stronger effect = lower value) was 0.955 (inactive), the normalized growth (S. cerevisiae deletion strains, locus YLR258W, strain gsy2, stronger effect = lower value) was 0.962 (inactive) and the normalized growth (S. cerevisiae deletion strains, locus YLR262C, strain YPT6 (second series), stronger effect = lower value) was 0.475 (active). For the same compound, the normalized growth (S. cerevisiae deletion strains, locus YLR262C, strain YPT6, stronger effect = lower value) was 0.494 (active), the normalized growth (S. cerevisiae deletion strains, locus YLR268W, strain sec22, stronger effect = lower value) was 0.718 (active) and the normalized growth (S. cerevisiae deletion strains, locus YLR320W, strain mms22, stronger effect = lower value) was 0.615 (active). The normalized growth (S. cerevisiae deletion strains, locus YLR330W, strain CHS5, stronger effect = lower value) was 0.978 (inactive), the normalized growth (S. cerevisiae deletion strains, locus YLR342W, strain FKS1 (second series), stronger effect = lower value) was 0.814 (inactive) and the normalized growth (S. cerevisiae deletion strains, locus YLR342W, strain FKS1, stronger effect = lower value) was 0.94 (inactive). For the same compound, the normalized growth (S. cerevisiae deletion strains, locus YLR357W, strain rsc2, stronger effect = lower value) was 1.05 (inactive), the normalized growth (S. cerevisiae deletion strains, locus YLR370C, strain arc18, stronger effect = lower value) was 0.957 (inactive) and the normalized growth (S. cerevisiae deletion strains, locus YLR371W, strain rom2, stronger effect = lower value) was 0.904 (active). For the same compound, the normalized growth (S. cerevisiae deletion strains, locus YLR384C, strain iki3, stronger effect = lower value) was 0.968 (inactive), the normalized growth (S. cerevisiae deletion strains, locus YLR418C, strain cdc73, stronger effect = lower value) was 0.441 (active) and the normalized growth (S. cerevisiae deletion strains, locus YML016C, strain PPZ1, stronger effect = lower value) was 0.963 (inactive). For the same compound, the normalized growth (S. cerevisiae deletion strains, locus YML032C, strain rad52, stronger effect = lower value) was 0.76 (active), the normalized growth (S. cerevisiae deletion strains, locus YML120C, strain ndi1, stronger effect = lower value) was 0.966 (inactive) and the normalized growth (S. cerevisiae deletion strains, locus YML124C, strain tub3, stronger effect = lower value) was 0.942 (inactive). For the same compound, the normalized growth (S. cerevisiae deletion strains, locus YMR058W, strain fet3, stronger effect = lower value) was 0.923 (inactive), the normalized growth (S. cerevisiae deletion strains, locus YMR078C, strain ctf18, stronger effect = lower value) was 0.724 (active) and the normalized growth (S. cerevisiae deletion strains, locus YMR125W, strain sto1, stronger effect = lower value) was 0.942 (inactive). The normalized growth (S. cerevisiae deletion strains, locus YMR129W, stronger effect = lower value) was 0.976 (inactive), the normalized growth (S. cerevisiae deletion strains, locus YMR205C, strain PFK2, stronger effect = lower value) was 0.813 (active) and the normalized growth (S. cerevisiae deletion strains, locus YMR223W, strain ubp8, stronger effect = lower value) was 0.782 (active). For the same compound, the normalized growth (S. cerevisiae deletion strains, locus YMR231W, strain pep5, stronger effect = lower value) was 0.96 (inactive), the normalized growth (S. cerevisiae deletion strains, locus YMR263W, strain SAP30, stronger effect = lower value) was 0.973 (inactive) and the normalized growth (S. cerevisiae deletion strains, locus YMR307W, strain GAS1, stronger effect = lower value) was 0.78 (inactive). For the same compound, the normalized growth (S. cerevisiae deletion strains, locus YNL067W, strain RPL9B, stronger effect = lower value) was 0.952 (inactive), the normalized growth (S. cerevisiae deletion strains, locus YNL071W, strain lat1, stronger effect = lower value) was 0.632 (active) and the normalized growth (S. cerevisiae deletion strains, locus YNL128W, strain TEP1, stronger effect = lower value) was 0.99 (inactive). For the same compound, the normalized growth (S. cerevisiae deletion strains, locus YNL153C, strain GIM3, stronger effect = lower value) was 0.967 (inactive), the normalized growth (S. cerevisiae deletion strains, locus YNL183C, strain NPR1, stronger effect = lower value) was 0.933 (inactive) and the normalized growth (S. cerevisiae deletion strains, locus YNL209W, strain ssb2, stronger effect = lower value) was 0.991 (inactive). The normalized growth (S. cerevisiae deletion strains, locus YNL233W, strain BNI4, stronger effect = lower value) was 0.947 (inactive), the normalized growth (S. cerevisiae deletion strains, locus YNL248C, strain rpa49, stronger effect = lower value) was 0.94 (inactive) and the normalized growth (S. cerevisiae deletion strains, locus YNL250W, strain rad50, stronger effect = lower value) was 0.917 (inactive). The normalized growth (S. cerevisiae deletion strains, locus YNL271C, strain bni1, stronger effect = lower value) was 0.889 (active), the normalized growth (S. cerevisiae deletion strains, locus YNL298W, strain CLA4, stronger effect = lower value) was 0.865 (active) and the normalized growth (S. cerevisiae deletion strains, locus YNL307C, strain MCK1, stronger effect = lower value) was 0.185 (active). For the same compound, the normalized growth (S. cerevisiae deletion strains, locus YNL322C, strain KRE1 (second series), stronger effect = lower value) was 1 (inactive), the normalized growth (S. cerevisiae deletion strains, locus YNL322C, strain KRE1, stronger effect = lower value) was 0.989 (inactive) and the normalized growth (S. cerevisiae deletion strains, locus YNR049C, strain mso1, stronger effect = lower value) was 0.975 (inactive). For the same compound, the normalized growth (S. cerevisiae deletion strains, locus YNR052C, strain pop2, stronger effect = lower value) was 0.733 (active), the normalized growth (S. cerevisiae deletion strains, locus YOL006C, strain TOP1, stronger effect = lower value) was 0.652 (inactive) and the normalized growth (S. cerevisiae deletion strains, locus YOL012C, strain htz1) was 0.798 (inactive). For the same compound, the normalized growth (S. cerevisiae deletion strains, locus YOL147C, strain pex11, stronger effect = lower value) was 0.527 (active), the normalized growth (S. cerevisiae deletion strains, locus YOR001W, strain rrp6, stronger effect = lower value) was 0.934 (inactive) and the normalized growth (S. cerevisiae deletion strains, locus YOR061W, strain CKA2, stronger effect = lower value) was 0.964 (inactive). The normalized growth (S. cerevisiae deletion strains, locus YOR069W, strain VPS5, stronger effect = lower value) was 0.978 (inactive), the normalized growth (S. cerevisiae deletion strains, locus YOR070C, strain gyp1, stronger effect = lower value) was 0.955 (inactive) and the normalized growth (S. cerevisiae deletion strains, locus YOR080W, strain dia2, stronger effect = lower value) was 0.993 (inactive). The normalized growth (S. cerevisiae deletion strains, locus YOR083W, strain WHI5, stronger effect = lower value) was 0.941 (inactive), the normalized growth (S. cerevisiae deletion strains, locus YOR106W, strain vam3, stronger effect = lower value) was 0.95 (inactive) and the normalized growth (S. cerevisiae deletion strains, locus YOR136W, strain idh2, stronger effect = lower value) was 0.943 (inactive). The normalized growth (S. cerevisiae deletion strains, locus YOR144C, strain elg1, stronger effect = lower value) was 0.852 (active), the normalized growth (S. cerevisiae deletion strains, locus YOR184W, strain ser1, stronger effect = lower value) was 0.284 (active) and the normalized growth (S. cerevisiae deletion strains, locus YOR231W, strain MKK1, stronger effect = lower value) was 0.937 (inactive). The normalized growth (S. cerevisiae deletion strains, locus YOR265W, strain rbl2, stronger effect = lower value) was 0.967 (inactive), the normalized growth (S. cerevisiae deletion strains, locus YOR270C, strain vph1, stronger effect = lower value) was 0.704 (active) and the normalized growth (S. cerevisiae deletion strains, locus YOR290C, strain snf2, stronger effect = lower value) was 0.926 (inactive). The normalized growth (S. cerevisiae deletion strains, locus YOR316C, strain cot1, stronger effect = lower value) was 0.884 (active), the normalized growth (S. cerevisiae deletion strains, locus YPL051W, strain arl3, stronger effect = lower value) was 0.903 (active) and the normalized growth (S. cerevisiae deletion strains, locus YPL055C, strain LGE1, stronger effect = lower value) was 0.929 (inactive). The normalized growth (S. cerevisiae deletion strains, locus YPL078C, strain atp4, stronger effect = lower value) was 0.874 (active), the normalized growth (S. cerevisiae deletion strains, locus YPL106C, strain sse1, stronger effect = lower value) was 1.05 (inactive) and the normalized growth (S. cerevisiae deletion strains, locus YPL240C, strain hsp82, stronger effect = lower value) was 0.964 (inactive). For the same compound, the normalized growth (S. cerevisiae deletion strains, locus YPL241C, strain CIN2, stronger effect = lower value) was 0.977 (inactive), the normalized growth (S. cerevisiae deletion strains, locus YPL256C, strain CLN2, stronger effect = lower value) was 0.981 (inactive) and the normalized growth (S. cerevisiae deletion strains, locus YPR119W, strain clb2, stronger effect = lower value) was 0.919 (active). For the same compound, the normalized growth (S. cerevisiae deletion strains, locus YPR141C, strain kar3, stronger effect = lower value) was 0.937 (inactive), the normalized growth (S. cerevisiae deletion strains, locus YPR163C, strain tif3, stronger effect = lower value) was 0.527 (active) and the normalized growth (S. cerevisiae deletion strains, locus YPR167C, strain met16, stronger effect = lower value) was 0.945 (inactive). For the same compound, the normalized growth (S. cerevisiae deletion strains, strain wtn01, stronger effect = lower value) was 0.789 (active) and the normalized growth (S. cerevisiae strains, strain wild type, stronger effect = lower value) was 0.974 (inactive).
